Measurements reported in ChEMBL document CHEMBL4513216, “Probing the Open Global Health Chemical Diversity Library for Multistage-Active Starting Points for Next-Generation Antimalarials” (ACS Infect Dis, 2020).
The whole screen tested about 69,000 compounds, of which about 8,600 (12%) showed an effect of 50% or more. The sample holds strong results, similar compounds and a random draw of the others, so the mix is not that of the screen.

Test system: Plasmodium berghei
Experiment: Screen against P. berghei liver stage (PbLuc), transformed with Luciferase, at 10uM
Type: functional, HepG2
Conditions: tested at 10 uM

Compound | INHIBITION [%]
Cc1cnc(CN2CCN(C(C)c3nc(C4CC4)no3)CC2)cn1 (stereo not given) | 24.7
O=C(NCc1cccc(-n2cncn2)c1)NCC(C1CC1)C1CC1 | 50.2
CN(Cc1nccn1CC(F)(F)F)C(=O)c1ccc(F)c(F)c1 | -17.4
NC(=O)C1CCN(C(=O)c2cc(Br)ccc2-n2cnnn2)CC1 | 28.6
Fc1cccc(Cl)c1Cn1ncnc1CSCCN1CCCC1 | 39.9
CN(Cc1ccsc1)C(=O)c1nc(N2CCCC2)ncc1Cl | -0.232
CN(C)c1ccc2c(c1)CN(C(=O)c1ccnnc1)C2c1cnco1 (stereo not given) | -0.554
CC(C)Cc1nc(CNCc2cccc(N3CCCC3=O)c2)no1 | -20.5
O=C(Cc1ccncc1)N1C[C@H]2CC[C@@H](C1)N(Cc1ccccc1)C2=O | 63.7
CC(=O)N1CCCC1c1csc(Nc2cnccn2)n1 (stereo not given) | 13.5
Cc1nc(CN2CCCCC2Cn2cncn2)nc2ccccc12 (stereo not given) | 51.3
CCn1ccnc1CN1CCCN(C(=O)c2cccn2C)CC1 | 56.6
COc1ccc(F)c(CN2CCCC(O)(CNC3CCCCC3)C2=O)c1 (stereo not given) | 4.48
COc1ccc(CNc2c(N3CCN(C(C)=O)CC3)c(=O)c2=O)cc1 | 54
COc1ccc2c(c1)nc1n2[C@@H](CNC(=O)c2ccccn2)COC1 | 7.53
O=C(c1ccncc1F)N1CCc2onc(COc3cccnc3)c2C1 | 29.9
Cc1cnccc1CN(C)C(=O)c1ccc(Cn2cnnn2)cc1 | 54.9
Cc1ccc(-c2noc(CN3CCOC(CN(C)C)C3)n2)cc1F (stereo not given) | 62.3
O=C(Nc1cn[nH]c1)c1ccncc1 | 35.95
CC1CCC(NC(=O)c2nn(C)cc2I)CC1 (stereo not given) | -32.5
COc1ccccc1[C@@H]1CN(Cc2ccc3nsnc3c2)C[C@H]1C(=O)O | 68.2
Cn1cc(-c2nnc3sc(C4CC4)nn23)cn1 | 0.87

Compound | INHIBITION [%]
O=C1CCC2(CCNCC2)CN1Cc1nncn1CCc1ccccc1 | 0.348
CC[C@@H]1N(CC2CC2)CCC[C@]12CCC(=O)N2CCOC | 4.2
Cc1cccc(CO[C@@H]2CC[C@H]3[C@H]2OCCN3Cc2ccsc2)n1 | 16.6
COc1nccnc1N1CCC(C(=O)O)(n2ccc(C(C)(C)C)n2)CC1 | 53.8
Cc1nccc(N[C@H]2CN(C(=O)CN3CCCC3=O)C[C@@H]2C(C)C)n1 | 62.9
CC(C)c1nn(C)c(N(C)C)c1CNCc1ccnc(N(C)C)c1 | -10.8
CC(=O)Nc1ccc(CNc2cccc(CS(C)(=O)=O)c2)cc1 | 34.6
CCc1nnc(SC2CCCN(c3cnn(C)c3)C2=O)n1C (stereo not given) | -30.1
Cc1nc2cc(CNC(=O)C3CC(=O)N(CCN(C)C)C3)ccc2n1C (stereo not given) | -4.35
NC(=O)COc1ccc(CNCc2cc(F)cc(F)c2)cc1 | -28
CN(C)C(=O)CN1CC[C@H]2CN(C3CCOCC3)C[C@@H]2C1=O | 30.9
COC(=O)CSCc1noc(-c2ccc(Cl)cc2)n1 | 46.6
CCOCCCNC(=O)CN(c1ccc(C)c(C)c1)S(C)(=O)=O | 18.4
CN(C)c1ncccc1CNC(=O)N1CCCC1CN1CCCCC1 (stereo not given) | 11.6
CC(=O)NCCCNCc1c(C)nn(CC(C)C)c1N(C)C | 61.1
CCc1cnc(NCCCN2CCC(O)CC2)nc1 | -52.7
Cc1nc2ncc3c(=O)n(C)ccc3n2n1 | 0.647
COCCN1CCC2(CC1)CN(C(=O)Cc1cccnc1)CCO2 | 14.9
O=C(O)c1ccccc1-c1ccc(Cn2c(=O)cc[nH]c2=O)cc1 | 2.55
CC(C)c1noc(-c2cccc(OCC(N)=O)c2)n1 | -110
c1cncc(COC[C@H]2CC[C@H]3[C@H](CCN3Cc3cccs3)O2)c1 | 31.8
CC(NC(=O)NCCCN1CCCC1)c1nncn1C (stereo not given) | 0.914

Compound | INHIBITION [%]
COCCN1CCC2(CCN(CC3CC3)CC2)C1=O | 8.85
CC(C)C(=O)NC1CCCN(C(=O)c2ccccc2O)C1 (stereo not given) | 8.64
CC(C)CNC(=O)c1cc(Br)c2c(c1)OCCO2 | 51.8
COc1cc(N2CCCC(c3nccn3Cc3ccncc3)C2)ncn1 (stereo not given) | 54.7
CCOCC(=O)Nc1cc(-c2cccc(F)c2F)n[nH]1 | 10.7
CCn1ccnc1CN1CCN(CC(O)c2cccc(F)c2)CC1 (stereo not given) | -94.9
CC(C)C1CN(C(=O)c2ccn(C)c(=O)c2)c2ccccc2N1 (stereo not given) | -36.7
O=C1NCc2ccccc2CC12CCN(Cc1c(F)cccc1Cl)C2 (stereo not given) | -9.73
O=C(NC1CC1)[C@@H]1CCO[C@@H]2CCN(CC3CCC3)C[C@@H]21 | 91
O=C1COC2(CCN(Cc3ccsc3)CC2)CN1 | 24.9
CC(=O)c1cc(CN2C[C@@H]3CC[C@H]2CN(S(C)(=O)=O)C3)cs1 | -52.2
Cc1ncsc1C(=O)N1CCN(Cc2ccccc2)CC1C (stereo not given) | 23.8
CSCC(=O)N(C)Cc1ccc(N(C)C)cc1 | 47.4
O=C([C@@H]1COC[C@H]2CN(CC3CCCC3)C[C@H]21)N1CCOCC1 | 65.9
Cc1noc(C)c1CN1CCN(C(=O)C(C(C)C)n2cncn2)CC1 (stereo not given) | 7.44
COc1ccc(-c2cc(C3CC3)c(C#N)c(N)n2)cc1F | -60.9
Cc1noc(C)c1CN1CCC2(CC1)CN(c1ccccn1)CCO2 | -40.4
Cc1nn(C)c2c(=O)n(Cc3ccccc3)nnc12 | 28.89
Cc1nc(C2CCCN(C(=O)c3ccncc3)C2)c2sccn12 (stereo not given) | 35.2
Cc1noc(C)c1CC(=O)N1CC[C@@](C)(O)[C@H](Oc2ccccc2)C1 | 41.55
Cc1ccccc1N1CCN(C2CCCN(C(=O)CCC(C)C)C2)CC1 (stereo not given) | 46.6
Cn1nc(CN2CCOCC2)c2c1CN(Cc1ccsc1)C2 | 8.03

Compound | INHIBITION [%]
Cc1ccc(C)c(NC(=O)c2cc(S(=O)(=O)N3CCSCC3)c[nH]2)c1 | 32
CC(=O)NCc1cc2n(n1)CCN(Cc1cccc(Cl)c1Cl)C2 | -26.8
CCn1c(Cn2cncn2)nnc1C1CCN(Cc2ccncc2)CC1 | -22.1
COCC(=O)N1CCCC1c1csc(Nc2cnccn2)n1 (stereo not given) | 44.1
COc1c(C)cnc(CN2CCCC2c2noc(C3CC3)n2)c1C (stereo not given) | 21.3
Cc1cccc(N2CCN(CCC(=O)NCc3cccnc3)CC2)c1 | 27.6
O=C(NCc1ccccn1)c1cc2n(n1)CCNC2 | -54.5
O=S(=O)(Nc1cnc(N2CCOCC2)nc1)c1ccc(C(F)(F)F)cc1 | -18
Cc1ccc(C(=O)NCc2ccnc(N3CCN(C)CC3)c2)cn1 | 38.9
CCC1(CC)Cc2ccccc2-c2nc(NCCCO)[nH]c(=O)c21 | 62.3
O=C([C@@H]1CN(Cc2nccs2)C[C@H]2OCC[C@H]21)N1CCOCC1 | 14
Cc1cc2nc(C(C)C)cc(N3CCC(N(C)C)C3)n2n1 (stereo not given) | 17.7
CC(C)(N)CNS(=O)(=O)Cc1cccc2cccnc12 | 2.66
Cn1ccc2ccc(C(=O)Nc3nc[nH]n3)cc21 | 46.4
O=C(CCC1CCCO1)NS(=O)(=O)c1ccc(Cl)cc1 (stereo not given) | -11.4
c1ccc(Cc2noc(CN(Cc3cccs3)CC3CCCO3)n2)cc1 (stereo not given) | 15.3
Clc1ccc(-c2ccc(C3CNCCO3)nc2)cc1 (stereo not given) | 94.6
CN(C(=O)Cc1ccccc1F)C1CCN(c2ccccn2)CC1 | 52.3
Cc1ccc(C(=O)N2CCc3ncnc(-c4cnn(C)c4)c3CC2)cn1 | -64.6
Cc1c(CN2CCCC(C(=O)CCc3ccccc3)C2)cc(C#N)n1C (stereo not given) | 19.4
CNC(=O)c1cc2c(nc1N(C)C)CCN(c1ncc(C)cn1)CC2 | 57.5
CCc1ncc(C(=O)N(C)CCc2nc3cc(OC)ccc3[nH]2)cn1 | 59.1

Compound | INHIBITION [%]
COc1c(C2CCCN2Cc2cc(C)no2)c(C)nn1C (stereo not given) | 0.938
Cc1ccccc1C1(CNCc2cnc(N3CCOCC3)nc2)CC1 | -5.22
CCNC(=O)c1ncn2c1CN(C)S(=O)(=O)c1ccccc1-2 | -1.53
CCc1nccn1C1CCCN(C(=O)c2ccc(-n3ccnc3)cc2)C1 (stereo not given) | 33.3
O=C(NCCNS(=O)(=O)c1ccc(C(F)(F)F)cc1)c1ccoc1 | 0.266
CNC(=O)c1cn[nH]c1C1(C)CCCN(Cc2ccccc2OC)C1 (stereo not given) | 72.5
CC(=O)N1CCN(Cc2ccc(C)o2)CC2(CC(=O)N(C)C2)C1 (stereo not given) | 3.81
O=C(c1ccccn1)N1CCC2(CC1)COC(COCC1CC1)C2 (stereo not given) | 23.5
CC[C@@H](C)[C@H](NC(=O)NC1CCS(=O)(=O)C1)C(=O)NCc1ccncc1 (stereo not given in full) | -41.2
Cc1nc(C)n(CC2CCCN2CC(=O)NCCc2cccs2)n1 (stereo not given) | 43.6
COCCN1CCCN(C(=O)NC(C)Cn2cccn2)CC1 (stereo not given) | 42.6
Cc1ncsc1C(=O)OCC1CCN(c2ccccc2)C1 (stereo not given) | 89.4
COCc1noc(C2(c3ccc(F)cc3)CCC2)n1 | 77.2
COCCNC(=O)C[C@@H]1COC[C@H]2CN(C(=O)COC)C[C@@H]12 | 13.1
O=C(NCc1ccccn1)[C@]12COC[C@H]1CN(Cc1ccccc1F)C2 | -13.2
CN(C)Cc1n[nH]c2c1CCN(Cc1cccs1)C2 | 34.6
CC(C)CCN1CCC2(CC1)NCc1ccccc1NC2=O | 25.9
O=C(NS(=O)(=O)c1ccccc1Cl)c1cccc2c1OCCO2 | 49
Cc1ncsc1C(=O)NC1CCN(CCCC#N)CC1 | 33.7
CC(C)(C)C1CCC(O)(CNC(=O)CCS(C)(=O)=O)CC1 (stereo not given) | -23.2
CN(C)S(=O)(=O)N1C[C@H]2CCC[C@@]2(COCc2ccccn2)C1 | 31.9
O=C(c1ccco1)N1CCCC2(CN(Cc3ccc(F)cc3)CCO2)C1 (stereo not given) | -1.83
